Source: PubChem BioAssay (EPA / NIEHS)
Active and inactive are the calls of the source. How the source made its calls: active means hit-call score of the fitted dose curve at least 0.9, where 1 is the maximum; inactive means score below 0.9.

Assays:
Conditions in all cases: mRNA level, 48 h; actives raise or lower the signal
[1] = read-out: Fatty acid synthase (Homo sapiens) (UniProt P49327); test: LTEA_HepaRG_FASN: Life Technologies and Expression Analysis (LTEA) Assay for Fatty Acid Synthase (FASN) using HepaRG (AID 2283448)
In short: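 HepaRG, 48 h exposure, 8-pt half-log series top 100 uM, 0.5% DMSO vehicle, duplicates. Readout: FASN transcript by Fluidigm qRT-PCR; housekeeping-normalized; bidirectional curve fit vs DMSO baseline.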

[2] = read-out: Cyclin D2 (CCND2), CCND2 (gene 894); test: LTEA_HepaRG_CCND2: Life Technologies and Expression Analysis (LTEA) Assay for Cyclin D2 (CCND2) using HepaRG (AID 2283449)
In short: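 CCND2 transcript levels, quantified by qRT-PCR and normalised to three housekeeping genes, were fitted bidirectionally against 0.5% DMSO. HepaRG cultures were dosed 48 h in duplicate with an 8-point half-log series up to 100 uM.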

[3] = read-out: Cyclin Dependent Kinase Inhibitor 1A (CDKN1A), CDKN1A (gene 1026); test: LTEA_HepaRG_CDKN1A: Life Technologies and Expression Analysis (LTEA) Assay for Cyclin Dependent Kinase Inhibitor 1A (CDKN1A) using HepaRG (AID 2283450)
In short: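 Differentiated HepaRG cells in serum-free induction medium, exposed 48 h in duplicate to eight half-log concentrations up to 100 uM in 0.5% DMSO. mRNA measured by TaqMan qRT-PCR, normalized to ACTB, GAPDH, POLR2A; bidirectional fit versus DMSO.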

[4] = read-out: Cyclin D1 (CCND1), CCND1 (gene 595); test: LTEA_HepaRG_CCND1: Life Technologies and Expression Analysis (LTEA) Assay for Cyclin D1 (CCND1) using HepaRG (AID 2283451);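 on AC50: TaqMan qRT-PCR transcript level normalised to ACTB GAPDH and POLR2A housekeeping genes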
In short: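 Differentiated HepaRG cells exposed 48 h in serum-free induction medium to eight half-log concentrations from 100 uM top, 0.5% DMSO, duplicates. CCND1 mRNA measured by Fluidigm TaqMan qRT-PCR, normalised to ACTB, GAPDH, POLR2A; bidirectional fit.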

[5] = read-out: catalase (CAT), CAT (gene 847); test: LTEA_HepaRG_CAT: Life Technologies and Expression Analysis (LTEA) Assay for catalase (CAT) using HepaRG (AID 2283452)
In short: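 Expression of CAT was quantified by TaqMan qRT-PCR with ACTB/GAPDH/POLR2A normalization after 48 h chemical exposure of HepaRG. Eight-point half-log series, top 100 uM, in 0.5% DMSO; gain or loss fitted against vehicle.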

[6] = read-out: flavin-containing dimethylaniline monooxygenases 3 (FMO3), FMO3 (gene 2328); test: LTEA_HepaRG_FMO3: Life Technologies and Expression Analysis (LTEA) Assay for flavin-containing dimethylaniline monooxygenases 3 (FMO3) using HepaRG (AID 2283453)
In short: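 Eight-point concentration-response in serum-free HepaRG cultures (top 100 uM, 0.5% DMSO, 48 h). Read-out: FMO3 mRNA level normalized to three endogenous control genes, fitted bidirectionally versus vehicle.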

[7] = read-out: Cytochrome P450 (CYP1A1), CYP1A1 (gene 1543); test: LTEA_HepaRG_CYP1A1: Life Technologies and Expression Analysis (LTEA) Assay for Cytochrome P450 (CYP1A1) using HepaRG (AID 2283454)
In short: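 Differentiated human HepaRG cells, after 48 h plating, exposed in duplicate for 48 h in serum-free induction medium to 8 half-log concentrations up to 100 uM in 0.5% DMSO. CYP1A1 mRNA by qRT-PCR, normalized to ACTB/GAPDH/POLR2A; bidirectional fit versus DMSO.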

[8] = read-out: Forkhead box O1 (FOXO1), FOXO1 (gene 2308); test: LTEA_HepaRG_FOXO1: Life Technologies and Expression Analysis (LTEA) Assay for Forkhead box O1 (FOXO1) using HepaRG (AID 2283456)
In short: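 FOXO1 transcript quantified by qRT-PCR after 48 h chemical exposure (top 100 uM, half-log steps, 0.5% DMSO) of HepaRG cells, housekeeping-normalized (ACTB/GAPDH/POLR2A). Changes fitted in both directions relative to vehicle.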

[9] = read-out: growth arrest and DNA damage 45 (GADD45A), GADD45A (gene 1647); test: LTEA_HepaRG_GADD45A: Life Technologies and Expression Analysis (LTEA) Assay for growth arrest and DNA damage 45 (GADD45A) using HepaRG (AID 2283458)
In short: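 HepaRG, 48 h exposure, 8 conc. (top 100 uM, half-log steps), 0.5% DMSO vehicle, duplicates. Read-out: qRT-PCR mRNA level, housekeeping-normalized (ACTB/GAPDH/POLR2A). Curves fit bidirectionally vs DMSO baseline.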

[10] = read-out: Forkhead box O3 (FOXO3), FOXO3 (gene 2309); test: LTEA_HepaRG_FOXO3: Life Technologies and Expression Analysis (LTEA) Assay for Forkhead box O3 (FOXO3) using HepaRG (AID 2283459)
In short: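 FOXO3 transcript measured by qRT-PCR (normalized to ACTB, GAPDH, POLR2A) after 48 h exposure of HepaRG cells in serum-free induction medium. Duplicates, eight half-log concentrations up to 100 uM, 0.5% DMSO; gain or loss fitted against DMSO.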

[11] = read-out: ABC Transporter (ABCB1), ABCB1 (gene 5243); test: LTEA_HepaRG_ABCB1: Life Technologies and Expression Analysis (LTEA) Assay for ABC Transporter (ABCB1) using HepaRG (AID 2283460)
In short: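 ABCB1 transcript level measured by TaqMan qRT-PCR against three housekeeping genes after 48 h chemical exposure of differentiated HepaRG cells. Top concentration 100 uM, half-log steps, eight points, 0.5% DMSO vehicle; bidirectional fit relative to DMSO.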

[12] = read-out: growth arrest and DNA damage 45 (GADD45B), GADD45B (gene 4616); test: LTEA_HepaRG_GADD45B: Life Technologies and Expression Analysis (LTEA) Assay for growth arrest and DNA damage 45 (GADD45B) using HepaRG (AID 2283461)
In short: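 Differentiated human HepaRG cells in serum-free induction medium exposed 48 h in duplicate to eight concentrations, top 100 uM, half-log steps, 0.5% DMSO. GADD45B mRNA by TaqMan qRT-PCR, normalized to ACTB, GAPDH, POLR2A; bidirectional fit versus DMSO.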

[13] = read-out: ABC Transporter (ABCC3), ABCC3 (gene 8714); test: LTEA_HepaRG_ABCC3: Life Technologies and Expression Analysis (LTEA) Assay for ABC Transporter (ABCC3) using HepaRG (AID 2283462)
In short: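 Differentiated human HepaRG cells exposed 48 h in serum-free induction medium, 0.5% DMSO vehicle, 8-point half-log series to 100 uM in duplicate. ABCC3 mRNA by qRT-PCR, normalised to ACTB, GAPDH, POLR2A; bidirectional fit vs DMSO.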

[14] = read-out: ABC Transporter (ABCB11), ABCB11 (gene 8647); test: LTEA_HepaRG_ABCB11: Life Technologies and Expression Analysis (LTEA) Assay for ABC Transporter (ABCB11) using HepaRG (AID 2283463)
In short: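 ABCB11 transcript levels quantified by TaqMan qRT-PCR against three housekeeping genes after 48 h chemical exposure of HepaRG cultures. Concentrations up to 100 uM in half-log steps, 0.5% DMSO vehicle; both induction and suppression scored.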

[15] = read-out: ABC Transporter (ABCC2), ABCC2 (gene 1244); test: LTEA_HepaRG_ABCC2: Life Technologies and Expression Analysis (LTEA) Assay for ABC Transporter (ABCC2) using HepaRG (AID 2283464)
In short: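 Differentiated HepaRG cells in serum-free induction medium exposed 48 h to eight half-log concentrations up to 100 uM, 0.5% DMSO, in duplicate. ABCC2 mRNA measured by qRT-PCR (TaqMan, Fluidigm), normalized to ACTB, GAPDH and POLR2A. Fitted in both directions against DMSO.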

[16] = read-out: Broad substrate specificity ATP-binding cassette transporter ABCG2 (Homo sapiens) (UniProt Q9UNQ0); test: LTEA_HepaRG_ABCG2: Life Technologies and Expression Analysis (LTEA) Assay for ABC Transporter (ABCG2) using HepaRG (AID 2283465)
In short: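 ABCG2 transcript was quantified by TaqMan qRT-PCR against three housekeeping genes in HepaRG cells. Cells were treated in duplicate for 48 h across an 8-point half-log series up to 100 uM, with 0.5% DMSO vehicle. Gain or loss versus DMSO was fit.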

[17] = read-out: ATP-citrate lyase (ACLY), ACLY (gene 47); test: LTEA_HepaRG_ACLY: Life Technologies and Expression Analysis (LTEA) Assay for ATP-citrate lyase (ACLY) using HepaRG (AID 2283466)
In short: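 ACLY mRNA quantified by qRT-PCR on Fluidigm arrays against three housekeeping genes, after 48 h chemical treatment of HepaRG cells (top concentration 100 uM, half-log steps, 0.5% DMSO vehicle). Up- or down-regulation fitted relative to DMSO.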

[18] = read-out: Peroxisomal acyl-coenzyme A oxidase 1 (ACOX1) gene, ACOX1 (gene 51); test: LTEA_HepaRG_ACOX1: Life Technologies and Expression Analysis (LTEA) Assay for Peroxisomal acyl-coenzyme A oxidase 1 (ACOX1) gene using HepaRG (AID 2283467)
In short: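 ACOX1 transcript levels were quantified by TaqMan qRT-PCR against three housekeeping genes after 48 h chemical exposure of differentiated human HepaRG cells. Exposure used eight half-log steps topping at 100 uM, 0.5% DMSO vehicle, in duplicate. Bidirectional curve fits were made relative to DMSO.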

[19] = read-out: CFLAR gene, CFLAR (gene 8837); test: LTEA_HepaRG_CFLAR: Life Technologies and Expression Analysis (LTEA) Assay for CFLAR gene using HepaRG (AID 2283455)
In short: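 Transcript level by qRT-PCR (normalized to ACTB, GAPDH and POLR2A) after 48 h chemical exposure of HepaRG cells, top concentration 100 uM with half-log steps, 0.5% DMSO vehicle, duplicates; fitted bidirectionally against DMSO baseline.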

Measured: AC50

Broad substrate specificity ATP-binding cassette transporter ABCG2 (Homo sapiens), sequence (Q9UNQ0 whole entry, looked up): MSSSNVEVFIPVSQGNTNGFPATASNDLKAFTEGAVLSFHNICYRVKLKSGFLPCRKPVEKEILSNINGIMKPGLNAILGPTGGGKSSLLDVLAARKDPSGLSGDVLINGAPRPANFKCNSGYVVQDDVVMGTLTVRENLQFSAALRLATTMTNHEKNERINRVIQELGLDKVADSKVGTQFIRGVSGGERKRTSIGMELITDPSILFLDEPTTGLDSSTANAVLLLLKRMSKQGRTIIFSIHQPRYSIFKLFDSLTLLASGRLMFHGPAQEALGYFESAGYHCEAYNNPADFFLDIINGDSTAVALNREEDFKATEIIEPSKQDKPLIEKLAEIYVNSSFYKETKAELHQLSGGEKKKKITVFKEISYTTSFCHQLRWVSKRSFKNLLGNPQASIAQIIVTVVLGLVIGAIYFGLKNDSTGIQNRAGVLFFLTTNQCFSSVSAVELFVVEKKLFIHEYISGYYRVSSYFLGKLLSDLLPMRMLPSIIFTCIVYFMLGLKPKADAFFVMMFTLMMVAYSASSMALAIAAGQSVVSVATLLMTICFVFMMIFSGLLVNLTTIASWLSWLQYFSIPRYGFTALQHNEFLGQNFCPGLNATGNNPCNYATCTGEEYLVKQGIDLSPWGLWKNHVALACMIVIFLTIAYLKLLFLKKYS
Fatty acid synthase (Homo sapiens), sequence (P49327 whole entry, looked up): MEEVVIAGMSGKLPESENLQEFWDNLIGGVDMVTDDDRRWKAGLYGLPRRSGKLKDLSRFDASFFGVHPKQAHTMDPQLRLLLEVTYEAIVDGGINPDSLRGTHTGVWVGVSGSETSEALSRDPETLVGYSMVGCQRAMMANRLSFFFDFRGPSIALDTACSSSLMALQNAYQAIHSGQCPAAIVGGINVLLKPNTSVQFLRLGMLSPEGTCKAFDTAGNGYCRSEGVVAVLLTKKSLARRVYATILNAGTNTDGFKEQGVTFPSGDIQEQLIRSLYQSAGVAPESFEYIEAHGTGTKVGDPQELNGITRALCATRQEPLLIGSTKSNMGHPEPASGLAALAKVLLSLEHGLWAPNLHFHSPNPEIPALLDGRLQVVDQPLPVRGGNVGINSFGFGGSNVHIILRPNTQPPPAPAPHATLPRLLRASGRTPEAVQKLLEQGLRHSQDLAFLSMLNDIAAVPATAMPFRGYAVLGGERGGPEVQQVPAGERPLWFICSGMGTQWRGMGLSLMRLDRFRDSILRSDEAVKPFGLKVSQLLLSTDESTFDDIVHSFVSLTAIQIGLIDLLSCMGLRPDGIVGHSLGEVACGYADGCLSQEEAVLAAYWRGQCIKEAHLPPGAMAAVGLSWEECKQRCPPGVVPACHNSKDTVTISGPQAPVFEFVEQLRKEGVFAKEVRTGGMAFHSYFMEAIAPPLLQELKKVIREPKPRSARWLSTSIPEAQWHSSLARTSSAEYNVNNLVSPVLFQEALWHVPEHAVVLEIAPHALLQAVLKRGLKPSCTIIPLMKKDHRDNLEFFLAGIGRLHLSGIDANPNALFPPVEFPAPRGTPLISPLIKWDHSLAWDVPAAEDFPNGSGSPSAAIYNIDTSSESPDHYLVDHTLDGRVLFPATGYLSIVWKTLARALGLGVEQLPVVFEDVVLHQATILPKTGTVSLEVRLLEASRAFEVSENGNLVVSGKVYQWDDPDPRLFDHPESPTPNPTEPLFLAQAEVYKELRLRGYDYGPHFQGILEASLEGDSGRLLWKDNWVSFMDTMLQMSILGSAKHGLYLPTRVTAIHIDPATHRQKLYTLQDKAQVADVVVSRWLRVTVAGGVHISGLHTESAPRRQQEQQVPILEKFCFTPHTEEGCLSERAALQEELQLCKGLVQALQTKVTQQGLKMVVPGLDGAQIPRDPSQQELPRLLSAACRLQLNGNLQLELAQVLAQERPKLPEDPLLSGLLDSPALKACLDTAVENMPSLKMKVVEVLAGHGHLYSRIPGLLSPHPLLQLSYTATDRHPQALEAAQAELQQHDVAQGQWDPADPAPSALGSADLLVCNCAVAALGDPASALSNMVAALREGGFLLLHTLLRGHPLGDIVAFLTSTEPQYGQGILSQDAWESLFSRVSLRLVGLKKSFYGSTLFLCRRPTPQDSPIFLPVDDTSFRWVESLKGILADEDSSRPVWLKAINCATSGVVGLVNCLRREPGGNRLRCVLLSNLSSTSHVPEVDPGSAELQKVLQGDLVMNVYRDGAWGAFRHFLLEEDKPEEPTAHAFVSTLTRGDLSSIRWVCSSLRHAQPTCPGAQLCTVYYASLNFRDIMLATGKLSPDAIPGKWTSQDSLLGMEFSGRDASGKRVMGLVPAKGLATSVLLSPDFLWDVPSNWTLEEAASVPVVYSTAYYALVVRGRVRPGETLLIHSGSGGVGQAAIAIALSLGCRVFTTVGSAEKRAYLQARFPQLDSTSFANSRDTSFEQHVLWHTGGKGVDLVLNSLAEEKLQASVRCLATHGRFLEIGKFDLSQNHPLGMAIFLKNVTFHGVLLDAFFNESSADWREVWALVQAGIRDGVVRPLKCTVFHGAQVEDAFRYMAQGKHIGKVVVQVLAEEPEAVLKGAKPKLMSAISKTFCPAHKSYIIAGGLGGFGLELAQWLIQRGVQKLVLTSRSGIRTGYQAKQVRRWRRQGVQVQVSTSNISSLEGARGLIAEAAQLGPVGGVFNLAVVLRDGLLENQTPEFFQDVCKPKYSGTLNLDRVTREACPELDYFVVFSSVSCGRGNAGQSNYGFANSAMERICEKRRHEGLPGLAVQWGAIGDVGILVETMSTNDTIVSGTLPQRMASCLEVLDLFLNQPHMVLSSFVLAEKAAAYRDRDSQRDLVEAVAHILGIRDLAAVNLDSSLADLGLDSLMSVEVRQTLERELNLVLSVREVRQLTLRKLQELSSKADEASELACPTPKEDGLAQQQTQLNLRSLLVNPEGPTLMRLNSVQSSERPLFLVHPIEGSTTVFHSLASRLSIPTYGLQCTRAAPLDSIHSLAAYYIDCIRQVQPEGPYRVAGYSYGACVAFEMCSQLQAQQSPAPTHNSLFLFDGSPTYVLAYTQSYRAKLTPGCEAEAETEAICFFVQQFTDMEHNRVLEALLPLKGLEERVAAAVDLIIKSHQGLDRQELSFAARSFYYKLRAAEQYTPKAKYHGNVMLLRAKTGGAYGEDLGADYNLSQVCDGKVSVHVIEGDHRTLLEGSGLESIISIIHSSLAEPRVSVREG

CCCCCCCCCCCCCCCC
active: [7] 50 µM
not listed: [19]
inactive: all other assays above

CCCCc1ccc2c(n1)[C@@H](c1ccc(OC)cc1C[C@H](C)C(=O)O)[C@H](C(=O)O)[C@H]2c1ccc2c(c1)OCO2
active: [7] 71.7 µM
not listed: [19]
inactive: all other assays above

CCCCC(CC)COC(=O)CC(C(=O)OCC(CC)CCCC)S(=O)(=O)O (stereo not given)
inactive: [2] | [3] | [13] | [14] | [16]
active: [1] 80.5 µM | [4] 85.3 µM | [6] 77.4 µM | [7] 10.3 µM | [19] 81.7 µM | [8] 80.8 µM | [9] 93.9 µM | [10] 79.8 µM | [11] 89.9 µM | [12] 82.2 µM | [15] 89.2 µM | [17] 90.7 µM | [18] 79.9 µM

NS(=O)(=O)c1cc2c(cc1Cl)NCNS2(=O)=O
not listed: [19]
inactive: all other assays above

C=CCc1ccc(O)c(OC)c1
not listed: [5]
inactive: all other assays above

Oc1ccc2ccccc2c1N=Nc1ccccc1
inactive: [2] | [3] | [8] | [9] | [11] | [13] | [15] | [17]
active: [1] 1.16 µM | [4] 9.92 µM | [6] 10.4 µM | [7] 0.14 µM | [19] 11.3 µM | [10] 7.86 µM | [12] 31 µM | [14] 6.98 µM | [16] 30.3 µM | [18] 11.1 µM

COc1cc(S(=O)(=O)O)c(C)cc1N=Nc1c(O)ccc2cc(S(=O)(=O)O)ccc12
not listed: [7] | [19]
inactive: all other assays above
